Screening results (PubChem)
Rows were chosen to be rich in hits. Some 18% of all compounds tested hit in one or more screens of this group.
TDP1 block – qHTS Assay for Inhibitors of Tyrosyl-DNA Phosphodiesterase (TDP1); Tyrosyl-DNA phosphodiesterase 1 (Homo sapiens), Q9NUW8; recombinant TDP1, AlphaScreen DNA substrate cleavage; Potency, µM (highest dose often 130 µM), inactives show at the highest dose activity change, negative = inhibition, actives largely listed as inhibitors; actives 0.28% (n = 350,000); AID 485290, 2010; further: nearly all actives have a fitted effect of over 40% in size
Target sequence (Q9NUW8 whole entry, looked up): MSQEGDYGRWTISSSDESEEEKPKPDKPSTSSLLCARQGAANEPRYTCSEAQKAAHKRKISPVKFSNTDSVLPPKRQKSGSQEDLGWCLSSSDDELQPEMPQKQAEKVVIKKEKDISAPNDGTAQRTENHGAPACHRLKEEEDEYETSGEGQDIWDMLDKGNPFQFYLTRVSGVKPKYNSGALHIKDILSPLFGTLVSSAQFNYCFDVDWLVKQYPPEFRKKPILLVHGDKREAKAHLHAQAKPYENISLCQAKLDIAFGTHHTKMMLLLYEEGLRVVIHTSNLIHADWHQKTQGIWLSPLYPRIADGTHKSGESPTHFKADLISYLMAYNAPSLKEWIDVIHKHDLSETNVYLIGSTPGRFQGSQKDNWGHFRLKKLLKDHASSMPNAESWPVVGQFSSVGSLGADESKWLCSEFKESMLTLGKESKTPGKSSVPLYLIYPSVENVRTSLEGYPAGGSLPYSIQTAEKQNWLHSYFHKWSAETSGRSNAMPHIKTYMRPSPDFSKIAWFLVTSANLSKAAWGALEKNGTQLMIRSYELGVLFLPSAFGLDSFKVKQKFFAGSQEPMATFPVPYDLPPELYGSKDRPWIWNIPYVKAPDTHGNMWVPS
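Here, a 5' biotin and 3' phosphotyrosine-FITC DNA oligonucleotide reports Tdp1 activity: intact substrate bridges AlphaScreen beads, while cleavage leaves a 3' phosphate and drops signal. All incubations at room temperature.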
VDR inhibitor – Inhibitors of the vitamin D receptor (VDR): qHTS | Vitamin D3 receptor (Homo sapiens), P11473 | VDR-SRC2-3 peptide fluorescence polarization, 2 h | Potency, µM, for the others: max response, negative = inhibition, actives largely listed as inhibitors | actives 0.93% (n = 400,000) | AID 504847, 2011
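After 23 nl compound addition and a short centrifugation, plates sat for 2 hours at ambient temperature; polarization of fluorescence then indicated loss of VDR binding to peptide SRC2-3.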
PLK1 PBD block – qHTS for Inhibitors of PLK1-PDB (polo-like kinase 1 - polo-box domain): Primary Screen; Serine/threonine-protein kinase PLK1 (Homo sapiens), P53350; Plk1 PBD binding of FITC phosphopeptide, fluorescence polarization; Potency, µM, for the others: max response, negative = inhibition, most hits filed as inhibitors; AID 720504, 2013; actives 2.8% (n = 360,000); further: series mostly up to about 57 µM; nearly all actives have a fitted effect of over 65% in size
TDP1 cell noCPT – qHTS for Inhibitors of human tyrosyl-DNA phosphodiesterase 1 (TDP1): qHTS in cells in absence of CPT; DT40 Tdp1-/- hTDP1 cells, no CPT, ATP luminescence, 48 h; Potency, µM (top dose mostly 46.2 µM), without a hit: top-dose activity change, negative = growth inhibition, hits mostly inhibitors; actives 15% (n = 420,000); further: nearly all actives have a fitted effect of over 55% in size
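Growth of hTDP1-complemented DT40 Tdp1-knockout cells is measured by ATP luminescence after at least 48 hr compound exposure at 37 °C, with DMSO substituting for the 20 nM CPT used in the parallel screen.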
GCN5L2 inh – qHTS Assay for Inhibitors of GCN5L2; Histone acetyltransferase KAT2A (Homo sapiens), Q92830; Potency, µM (series often up to 58.9 µM), inactives show at the highest dose activity change, negative = inhibition, actives largely listed as inhibitors; AID 504327, 2011; actives 0.21% (n = 390,000); GCN5L2 HAT assay, ThioGlo1 CoA-SH fluorescence
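GCN5L2 (20nM final) in 50mM HEPES, 0.1mM EDTA pH 7.5, 0.01% Tween-20 was preincubated 15 min at room temperature with compound, then given ThioGlo1 (50uM), H3(1-25) peptide (75uM) and acetyl-CoA (70uM); CoA-thiol fluorescence (Ex340/Em540) was read at 0 and 20 min.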
TDP1 cell CPT – qHTS for Inhibitors of human tyrosyl-DNA phosphodiesterase 1 (TDP1): qHTS in cells in presence of CPT; Potency, µM (highest dose often 46.2 µM), for the others: at the highest dose activity change, negative = growth inhibition, usual class: inhibitors; AID 686979, 2013; actives 12% (n = 420,000); chicken DT40 Tdp1-/-;hTDP1 cells + 20 nM CPT, ATP luminescence, 48 h; further: nearly all actives have a fitted effect of over 55% in size
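Chicken DT40 Tdp1-/- cells complemented with human TDP1, 400 cells/well, exposed to compounds plus 20 nM camptothecin for at least 48 h at 37 C; viability read as ATP content by CellTiter-Glo luminescence.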
An asterisk follows results filed as active; [ ] = dose if it differs, or a comment. The call rests on the fitted dose curve; in most records, active means well fitted curve in the direction sought with a large enough effect; inconclusive means small, poorly fitted or top-dose-only effect, or another doubt; inactive means no such curve, though single readings can be large; an effect the other way counts as inactive or inconclusive. On the % scale 0 is the no-effect control and ±100 the full control effect; potency means the concentration at half of the fitted maximal effect.

`COc1cc(C)c(CN2CCc3nnc(C(C)NC(=O)c4cc(F)ccc4F)n3CC2)cc1C` (configuration not stated) gave TDP1 cell noCPT -2% and TDP1 cell CPT 0%.
O=C(c1ccc2c(c1)N(Cc1cccc(Cl)c1)C(=O)c1ccccc1S2(=O)=O)N1CCC(Cc2ccccc2)CC1 was read as TDP1 block 6%, VDR inhibitor -1%, TDP1 cell noCPT 4.1µM*, GCN5L2 inh -3% and TDP1 cell CPT 4.1µM*.
CC(=O)c1ccc(NS(=O)(=O)c2ccc3c(c2)NC(=O)CCS3)cc1 was read as TDP1 block 2%, VDR inhibitor 0% and GCN5L2 inh -1%.
`COc1cc([N+](=O)[O-])ccc1NC(=O)CN(C)C` gave TDP1 block 5%, VDR inhibitor 8%, PLK1 PBD block -6%, TDP1 cell noCPT -16%, GCN5L2 inh 0% and TDP1 cell CPT 3%.
For COc1ccc(CCNc2nc(-c3ccncc3)cs2)cc1OC the results were VDR inhibitor -29%, PLK1 PBD block inconclusive, TDP1 cell noCPT inconclusive, GCN5L2 inh 29% and TDP1 cell CPT 21µM*.
CC(=O)C1=C(c2ccc(Cl)c(Cl)c2)N(C(C)=O)n2cnnc2S1 was read as TDP1 block -3%, VDR inhibitor inconclusive, TDP1 cell noCPT 2.9µM*, GCN5L2 inh 5% and TDP1 cell CPT 2.6µM*.
CC(=O)N(CCc1cccc(C)c1)Cc1cc2cc(C)ccc2[nH]c1=O was read as VDR inhibitor -10%, PLK1 PBD block -13%, TDP1 cell noCPT inconclusive, GCN5L2 inh -3% and TDP1 cell CPT 15µM*.
O=C(CCNC(=O)c1ccc(Br)cc1)Nc1nc2ccccc2[nH]1 was read as TDP1 block -4%, VDR inhibitor 13%, PLK1 PBD block 5%, TDP1 cell noCPT -15%, GCN5L2 inh -14% and TDP1 cell CPT -9%.
COC(=O)c1scc(-c2ccc(C)cc2)c1S(=O)(=O)N1CCN(c2cccc(Cl)c2)CC1 was read as TDP1 block 2%, VDR inhibitor 12%, TDP1 cell noCPT 18µM*, GCN5L2 inh 5% and TDP1 cell CPT 18µM*.
O=C1CN(C(=O)COC(=O)CCC(=O)c2ccc(F)cc2)c2ccccc2N1 was read as TDP1 block 0%, VDR inhibitor 10%, PLK1 PBD block 9%, TDP1 cell noCPT 19%, GCN5L2 inh 1% and TDP1 cell CPT 1%.
CCOC(=O)c1oc2ccc(S(=O)(=O)Nc3ccc4c(c3)n(C)c(=O)n4C)cc2c1C was read as TDP1 block 5%, VDR inhibitor -10%, PLK1 PBD block -5%, TDP1 cell noCPT 21µM*, GCN5L2 inh -5% and TDP1 cell CPT inconclusive.
For O=C(NCCn1cccn1)C1CCC(=O)N(CCc2ccc(Cl)cc2)C1 (configuration not stated) the results were TDP1 block 1%, VDR inhibitor -11%, PLK1 PBD block -8%, TDP1 cell noCPT 28%, GCN5L2 inh 2% and TDP1 cell CPT -11%.
